The supplement of paper PMC6555819

System: VDR:RXRa (NR concentration 270 nM, RXRa partner concentration 90 nM)
Experiment: PBM binding z-score (relative to random genomic background probes); higher = stronger binding; sequences stand for … in GC…GCGATTGACAGCGTAGAATGAAGG
Method: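 Protein-binding microarray (Agilent 4x180K custom design, double-stranded 60-nt probes: 5' GC cap, 34-nt variable region, 24-nt constant primer region; full probe sequence given). Purified or IVT nuclear receptor:RXRα heterodimers (3:1 NR:RXRα, mostly 270:90 nM) or homodimers were incubated for 1 h in PBS with 2% milk and no ligand, then detected with Alexa488 antibodies. Fluorescence from o1-orientation probes (~5 replicates averaged) was converted to z-scores against 500 random hg19 background probes. Variable regions are seed direct-repeat (DR0–DR5) sites, all their single-nucleotide variants and half-site ablations.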

| Sequence | PBM binding z-score |
| --- | --- |
| CCTGCTAGGTCAATGGTCAGCTACAGCAGCTCGC | 0.991 |
| GCTTGTAGATAAAGGTTAAGAAAGACTAAGCTAA | 0.626 |
| CCTAGTTGGTAAGGAGGTCACACACCGGATATGA | 3.53 |
| CAAACTAGCTCACGAAAGGTCAAAGTCGAATGAC | 4.32 |
| TCATATAGGTAAAAGATGAAAGTCGGTGTGGTAA | 0.912 |
| AATACAGGGTCATCGCAGGCCAGAGTACGCACAG | 5.31 |
| AGAATGAGGTTATACGTAGATCACGGAAGAAAGT | 1.61 |
| CAAACTAGGTCAAGGTCGAAGTCGGTTTGTGCCA | 3.27 |
| TCTGCTAGGTCGACGATGGTCAGCTAATCTGCTA | -0.229 |
| TCATATAGGTAAATGCTAGGTGAAATTCCGATCT | 0.761 |
| GGAACGAGGGAAAAGTTGATAGCATCTGTCGACG | -0.649 |
| TTATATAGGTAAAAGGTGAAAGTCGGTGTGGTAA | 1.4 |
| ATATGTAGGTAAGCTGGGGTCATTCAGACTAGGC | 5.49 |
| AGTCAAAGTTCAGGACGAGGTAACGTACAGCACG | 2.88 |
| TCTGCAAGGTCAACGATGGTCAGCTAATCTGCTA | 4.53 |
| CCTCCAAGGTCAGAGAGGTCAGTGAATGCCGAGT | 7.22 |
| ATCACTAGGTAACCAAGTTCAGTGAATGCCGAAC | 3.92 |
| CATACTGGGCCAAGGTCATTGATCAGTCAAAGCA | 3.48 |
| TCTTGTAGATCAGCAGGTTAAGAAGGCTGGCCAA | 0.724 |
| TAGCCTAGGTCAGTCAGGGGCCAGTATAGAAAGC | 0.785 |

| Sequence | PBM binding z-score |
| --- | --- |
| CTACCAAGGTGAACCAGGTCGTTGATTACTATTC | 4.93 |
| ACTATTAGTTAAGACGAGGGCAACCGATAGGTTG | 0.464 |
| GGAGACAGGTGAAACGCAGGTAACTCAGGGTGGC | -0.319 |
| ATCGAAAGGTCGTGAGGTGAGTCTACAGAAAGGC | 3.66 |
| GCTGCTAGGTCAGGTTGGTCACCTAACGGGTACG | 0.967 |
| TCTTGTGGATCAAGCAGGTTAAGAAAGCCTGAGT | 0.403 |
| GCTGCTAGGTCAGGGTGGTCAGCTAACGGGTACG | 1.25 |
| CCTGCTAGGTCAATAGTCAGCTAAAGCAGCTCGC | 0.487 |
| TCATATAGGTAAACAGGTGTAAGTCCGTAAGTTA | 1.6 |
| GCTAGTTGGTCAGTAAAAGGTCACGCACCGGTCG | 4.36 |
| GCTGCTAAGTCAACTGATGGTCAGCTAAAGCTCG | -0.619 |
| TTACCAAGGTGAGCTGACGTCGTTGATCCAACTC | -0.477 |
| CCTGCTAGATCAATGGTCAGCTAAAGCAGCTCGC | -0.615 |
| CCTCGGAGGCCAGAAGGTCAGAGCTGTCCGCTTT | 0.72 |
| ACTATTAGTTGACTTAGGGCAACGGATACGACGC | 0.248 |
| TAGCCTAGGTCATGGGCCGGTATACCACGCGAAC | 2.18 |
| ATACCAAGGTGATCGTGAGGTCGTTCATACTAAC | 3.58 |
| TAGCCTAGGTCATGGGCGAGTATACCACGCGAAC | 2.32 |
| GGAACGAGGGCAAAGTTGATAACATCTGTCGACG | 1.68 |
| CCTACTGGGCCATCAGGTCATAGATATCAACGTT | 1.25 |
